Bioassay records (PubChem)
PTHR1 agonist – activates the human parathyroid hormone receptor PTHR1; Potency, µM (top dose mostly 115 µM), for the others: at the highest dose activation, actives largely listed as activators; HEK293 GP2 PTHR1 cells, GloSensor cAMP luminescence, 1 h; Q03431; 0.075% of 410,000 active; note: potency is the fitted concentration of half-maximal effect; nearly all actives have a fitted effect of over 55% in size
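HEK-293-derived GP2 cells expressing PTHR1 and a GloSensor cAMP reporter, 3,000/well, plated overnight, given luciferin plus IBMX (each 0.5 mM as added) for 1 h at 37 °C, then compound for 1 h at 37 °C. Luminescence was read after 15 min at room temperature.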
RXFP1 antag – RXFP1 (human) relaxin receptor antagonism | 0.59% of 350,000 active | AID 1259400 | HEK293-RXFP1, relaxin-stimulated cAMP HTRF, 30 min; hits give low values | activity change, negative = inhibition, % at 57.5 µM | Q9HBX9;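 active = activity change of -60% or lower, but not beyond a set lower limit; inconclusive = change between -60% and -40%, or beyond the set limit; inactive = change above -40%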; note: % is set by controls: 0 for no effect and ±100 for the full control effect
TSHR antagonist – human thyrotropin receptor antagonism; P16473; TSHR-expressing cells, TSH-stimulated cAMP HTRF, 2 h; hits give low values; activity change, negative = inhibition, % at 11.5 µM; 0.2% of 330,000 active; AID 504810;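 active = activity change below a set negative limit, meaning inhibition stronger than a set level, cut at about -70% in these data; inconclusive = activity change between two set negative limits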; note: % is set by controls: 0 for no effect and ±100 for the full control effect
Target sequence (P16473 whole entry, looked up): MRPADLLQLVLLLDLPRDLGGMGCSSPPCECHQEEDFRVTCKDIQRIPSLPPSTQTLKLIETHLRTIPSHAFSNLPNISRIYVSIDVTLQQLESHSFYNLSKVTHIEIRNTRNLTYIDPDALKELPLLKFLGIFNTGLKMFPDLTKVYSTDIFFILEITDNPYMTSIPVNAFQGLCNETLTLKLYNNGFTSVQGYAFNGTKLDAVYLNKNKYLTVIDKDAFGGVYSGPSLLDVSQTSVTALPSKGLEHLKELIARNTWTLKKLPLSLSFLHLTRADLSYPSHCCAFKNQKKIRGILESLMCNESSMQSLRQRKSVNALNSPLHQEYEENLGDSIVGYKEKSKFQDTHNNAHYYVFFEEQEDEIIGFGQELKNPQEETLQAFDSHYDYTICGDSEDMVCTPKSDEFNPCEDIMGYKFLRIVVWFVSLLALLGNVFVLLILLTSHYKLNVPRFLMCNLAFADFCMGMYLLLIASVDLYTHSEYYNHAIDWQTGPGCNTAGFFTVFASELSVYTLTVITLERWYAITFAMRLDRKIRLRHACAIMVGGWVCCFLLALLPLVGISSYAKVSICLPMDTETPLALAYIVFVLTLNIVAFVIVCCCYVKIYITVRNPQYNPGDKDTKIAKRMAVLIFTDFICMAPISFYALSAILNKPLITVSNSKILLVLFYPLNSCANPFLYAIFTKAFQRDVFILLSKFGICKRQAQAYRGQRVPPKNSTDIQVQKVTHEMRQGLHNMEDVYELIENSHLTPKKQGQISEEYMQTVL
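Freshly harvested TSHR cells receive pin-tooled compound, then EC80 TSH at 4nM final. After 2 hours at 37 deg C, antibody in lysis buffer and cAMP-d2 are added; 30 minutes at ambient temperature precede the HTRF read.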
GLP1R cytotox – cytotoxicity in counter-screen for GLP-1R inverse agonists. Potency, µM (highest dose often 38.3 µM), for the others: at the highest dose activity change, negative = inhibition, usual class: inhibitors. HEK293 cAMP-luciferase reporter cells, luminescence, 24 h. 0.13% of 410,000 active;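 note: loss of luciferase light is scored as toxicity; potency is the fitted concentration of half-maximal effect; % is set by controls: 0 for no effect and ±100 for the full control effect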
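To flag toxic compounds, the library was rerun on cells for 24 hr at 37 deg C and 5% CO2. Viability-linked luminescence was captured 12 min after adding luciferase detection reagent.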
RXFP1 agonist – activates the human relaxin receptor RXFP1. 0.3% of 370,000 active. Potency, µM (highest dose often 57.5 µM), without a hit: top-dose activation, actives largely listed as activators. AID 2676. HEK293T-RXFP1 cAMP TR-FRET, 30 min; response scale: percent of porcine relaxin response, buffer zero; note: potency is the fitted concentration of half-maximal effect; % is set by controls: 0 for no effect and ±100 for the full control effect; nearly all actives have a fitted effect of over 60% in size
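HEK293 cells stably expressing RXFP1, treated 30 min at 37C with compounds plus PDE4 inhibitor Ro 20174; cAMP measured by HTRF TR-FRET. Normalized to buffer and 29 nM porcine relaxin; EC50 by Hill fit.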
NPSR antag – neuropeptide S receptor (human) antagonism, cAMP; Q6W5P4; CHO-NPSR cells, cAMP TR-FRET, antagonist mode; Potency, µM (series often up to 38.3 µM), without a hit: at the highest dose activity change, negative = inhibition, usual class: inhibitors; 1% of 220,000 active; AID 1461; note: potency is the fitted concentration of half-maximal effect; % is set by controls: 0 for no effect and ±100 for the full control effect; nearly all actives have a fitted effect of over 50% in size
Active calls of the source: *; i = inactive; ? = inconclusive; . = not tested or not shown; ! = a repeat was not active; [ ] = remark or other dose. The entries come from a sample that favours hits as a whole. Unless noted, calls come from the whole dose curve; as a rule, active = well fitted curve in the direction sought with a large enough effect; inconclusive = small, poorly fitted or top-dose-only effect, or another doubt; inactive = no such curve, though single readings can be large; an effect the other way counts as inactive or inconclusive.

SMILES	PTHR1 agonist	RXFP1 antag	TSHR antagonist	GLP1R cytotox	RXFP1 agonist	NPSR antag
CCCOc1ccc(CN2C(=O)C(=O)c3cccc(C)c32)cc1	-37%	-13	.	-19%	-2%	.
CC(C)(CNC(=O)C1c2ccccc2-c2ccccc21)N1CCOCC1	i	-5	-82*	-1%	5%	.
COc1ccc(OCCN(C)C(=O)c2cccc(S(=O)(=O)N(C)c3ccccc3)c2)cc1	-32%	-14	-13	-20%	3%	.
Cc1ccc(-c2ccc(CN3C(C(C)C)C(=O)N(Cc4cn(CCC5OCCO5)nn4)CCS3(=O)=O)cc2)c(C)c1 (stereo not drawn)	-89%	.	.	-26%	.	.
Cn1c(=O)c(C(=O)NNC(=O)c2ccccc2Cl)c(O)c2ccccc21	i	-66*	-8	-10%	2%	.
O=C(O)COc1ccc(Cl)cc1C1CCCCC1	i	-13	.	9%	.	.
O=C(O)c1cc(-c2ccco2)nc2ccc(Br)cc12	-14%	2	9	-15%	13µM*	6.3µM*!
NC(=O)c1ccc2[nH]ccc2c1	.	.	-15	.	.	.
O=C(COc1ccc2ccccc2c1)N1CCN(C(=O)c2ccco2)CC1	-53%	-84*	7	-5%	3%	8%
COc1ccc(S(=O)(=O)Nc2ccccc2C(=O)Nc2nc(-c3ccc(F)cc3)cs2)cc1OC	-24%	-28	-88*	13%[1.53 µM]	4%	-34%
CN1CCN(c2cc(N3CCN(C(=O)c4ccco4)CC3)c3c4c(onc24)-c2ccccc2C3=O)CC1	i	-20	-19	?	2%	.
O=S(=O)(/N=C(/Nc1cccnc1Cl)c1ccccc1)c1ccccc1	i	6	.	-18%	.	.
CCc1nc2sc3c(c2c(=S)[nH]1)CC(C)(C)OC3	i	-66*	2	-6%	20%	.
CCOC(=O)c1sc(=NC(=O)c2ccc(C)cc2)n(C)c1C	i	-17	19	4%	18%	?
O=C(NCc1ccc(Cl)cc1)C1CCN(S(=O)(=O)c2ccc(N3CCCC3=O)cc2)CC1	-33%	-66*	-21	-14%	4%	.
O=C(/C(=C/c1ccc(Cl)cc1)c1nc2ccccc2[nH]1)c1cccs1	-94%	.	16	?	-1%	2µM*
O=[N+]([O-])c1cc(Br)c(O)c(C=Nc2ccc(N3CCOCC3)cc2)c1	-9%	?	-86*	-21%	-5%	-22%
COC(=O)[C@@]12C[C@@H](CC(=O)N3CCN(C(=O)C4CC4)CC3)C(=O)N(Cc3ccc4c(c3)OCO4)C1=CCC(C)(C)C2	-7%	.	.	3%	.	.
CCCC(=O)OC/C(O)=C(\C#N)c1nc2ccccc2[nH]1	-8%	-15	-8	10µM*	-1%	-10%
COC(=O)C(C)Sc1ccc2nnc(-c3ccccc3)n2n1 (stereo not drawn)	i	0	-2	6%	25µM*	-2%
CCOC(=O)C1CCN(S(=O)(=O)c2ccc(CN3C(=O)c4cccnc4C3=O)cc2)CC1	i	10	34	-4%	5%	.
OC1(c2ccccc2)CCNCC1	.	-12	.	.	.	.
CCOC(=O)CCCCC(=O)c1[nH]c(=O)[nH]c1CSc1nnc2c3cc(Br)ccc3n(C)c2n1	.	.	4	.	14µM*	-29%
COc1cccc(CNc2ccc3[nH]c(=O)[nH]c3c2)c1OCc1ccccc1Cl	-28%	-75*	26	1%	-1%	.
NC(=S)N/N=C/c1ccc2ccccc2c1	i	9	3	3.2µM*	2%	4%
SMILES	PTHR1 agonist	RXFP1 antag	TSHR antagonist	GLP1R cytotox	RXFP1 agonist	NPSR antag
COc1ccc(C(=O)NCCNC(=O)c2cnccn2)cc1OC	i	7	.	1%	4%	.
CCOc1ncc(F)c(=O)[nH]1	.	6	.	.	.	.
N=c1c2c(-c3ccccc3)c(-c3ccccc3)n(Cc3ccccc3)c2ncn1CCO	-6%	-34	21	?	0%	?
CCc1ccc(C(=O)CSC2=C(C#N)C(c3ccco3)C(C(C)=O)=C(C)N2)cc1 (stereo not drawn)	.	.	-20	.	3%	?
O=C(N/N=C/c1cc(Cl)c(O)c(Cl)c1)c1cc2c(ccc3ccccc32)o1	-13%	-81*	-21	139%	0%	.
CCN(C(=O)CN1C(=O)COc2ccc(S(=O)(=O)N3CCOCC3)cc21)c1cccc(C)c1	i	-3	.	8%	3%	.
CCCC(CCC)(C(=O)OCC)C(=O)OCC	.	-12	.	.	.	.
Cc1cnc(C=NNC(N)=S)c2cccc(N)c12	i	-20	.	?	.	.
CN(c1ccccc1)S(=O)(=O)c1ccc(NC(=O)c2nc(S(C)(=O)=O)ncc2Cl)cc1	-56%	?	-95*	?	4%	.
COc1ccc(-n2nnc3c(=O)n(CC(=O)NCC4CCCO4)cnc32)cc1 (stereo not drawn)	i	4	168	-21%	11µM*	?
Oc1ccc(/C=N/Nc2nc(-c3ccc(Cl)cc3)cc(C(F)(F)F)n2)cc1	-41%	-61*	6	13%	1%	-49%
C=CCN(CC=C)CC(=O)Nn1c(C)ccc1C	-14%	-1	.	14%	.	.
OC(CN1CCCCC1)Cn1c2ccc(Cl)cc2c2cc(Cl)ccc21 (stereo not drawn)	-17%	-62*	26	?	-1%	.
CCCc1cc(C(=O)N(C2CCCCC2)C2CCCCC2)no1	-3%	-70*	-25	-2%	0%	?
CC1OC(CC(=O)O)CC2=C1C(=O)c1c(O)cccc1C2=O (stereo not drawn)	-44%	-63*	.	0.89µM*	.	.
CC(C)=CCC[C@@](C)(O)[C@H]1CC=C(C)CC1	.	-5	.	.	.	.
Cc1ccc(N2CCN(S(=O)(=O)N3CCCCC3)CC2)c(C)c1	-55%	-70*	-13	19%	0%	30%
COc1ccc2nc(N(Cc3cccnc3)C(=O)CCc3ccccc3)sc2c1	-54%	-16	.	-19%	0%	.
O=C(O)c1cccc(N2C(=O)/C(=C/c3ccc([N+](=O)[O-])cc3)C=C2c2ccccc2)c1	-51%	4	-5	4%	2%	5µM*
